Laboratory results reported in PubChem BioAssay (NCATS).
Where “and” joins values, the source holds several entries; their conditions need not be identical. Equal entries are not always repeated. Values without a mark were called inactive. Inconclusive results are not listed. A call without a number means that no potency is given here. Calls of active or inactive are those of the source. Unless noted, calls follow the shape of the dose curve; as a rule, active = well fitted curve in the direction sought with a large enough effect; inconclusive = small, poorly fitted or top-dose-only effect, or another doubt; inactive = no such curve, though single readings can be large; an effect the other way counts as inactive or inconclusive.

Tests used:
[1] = NFAT Signaling Pathway (AID 444; active = well fitted curve in either direction with a large enough effect, not every such curve was filed as active;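 also: carbachol stimulus at about its EC50 of 1 µM final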); settings: Jurkat NFAT-bla M1, carbachol, beta-lactamase ratio, 5 h
Outline: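 Jurkat cells with NFAT-driven β-lactamase reporter and co-expressed M1 receptor, stimulated with carbachol (final 1 uM, ~EC50), compound titration, 5 h at 37 °C. CCF4 loaded 1 h at RT; 460/530 nm ratio gave %activity and AC50.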

[2] = Stat Signaling Pathway (AID 446; active = well fitted curve in either direction with a large enough effect, not every such curve was filed as active;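 also: ME-180 cervical cancer cells given 40 pM IL-6 alongside compound; SIE-controlled beta-lactamase reporter measured as 460/530 nm FRET emission ratio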); settings: ME-180 (cervical carcinoma) SIE beta-lactamase reporter, IL-6 stimulated, 5 h
Outline: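 Compound effects on IL-6-induced STAT reporter activity were measured in ME-180 cells. After overnight culture, cells were co-treated with 40 pM IL-6 for 5 hrs before beta-lactamase substrate loading at room temperature.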

[3] = molecular target: Mitogen-activated protein kinase 10 (Mus musculus) (UniProt Q61831); experiment: JNK3 AlphaScreen Assay (AID 530; active = well fitted curve in either direction with a large enough effect, not every such curve was filed as active;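 also: kinase came from lysate of stimulated human HepG2 cells; signal reports phosphorylation of biotinylated GST-cJun 1-79 at Ser73 with 10 µM ATP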)
Outline: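 HepG2 lysate (IL-1b/TNFa pre-activated) + biotin-GST-cJun 1-79 + anti-pSer73 cJun; cpd titration, 15 min RT; ATP 10 uM start; Tris pH 7.6, MgCl2, DTT, vanadate; beads in EDTA buffer; AlphaScreen.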

[4] = tested on: Zika virus NS2B-NS3 protease; experiment: Primary screen GU AMC qHTS for Zika virus inhibitors (AID 1347154); also: nearly all actives have a fitted effect of over 70% in size
Outline: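 Unlinked Zika NS2B hydrophilic domain–NS3 protease complex at 25 nM in 10 mM Tris-HCl pH 8.0, 0.01% Tween 20, with an AMC peptide substrate. Fluorescence change (340/450 nm) over 15 min at room temperature, normalized to controls, fitted to 4-parameter Hill.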

[5] = Primary qHTS for small molecule stabilizers of the endoplasmic reticulum resident proteome: Secreted ER Calcium Modulated Protein (SERCaMP) assay (AID 1508630)
Outline: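 The SH-SY5Y reporter protocol was run at 3 concentrations up to 38.3 uM (primary) or 11 concentrations (follow-up): 16 h compound, 100 nM thapsigargin for 4 h, then extracellular luciferase luminescence.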

[6] = molecular target: Cytochrome P450 3A4 (Homo sapiens) (UniProt P08684); experiment: qHTS Assay for Activators of Cytochrome P450 3A4 (AID 885); also: nearly all actives have a fitted effect of over 65% in size
Outline: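 CYP3A4 activity: Luciferin-PPXE O-dealkylation, 25uM substrate, 200mM KPO4, RT throughout. Read-out is luciferase luminescence; higher values reflect activation.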

[7] = molecular target: Ubiquitin carboxyl-terminal hydrolase 1 (Homo sapiens) (UniProt O94782); experiment: Inhibitors of USP1/UAF1: Pilot qHTS (AID 504865);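 also: rhodamine fluorescence freed from ubiquitin-rhodamine substrate followed over time; top concentration of the series differs between compounds; nearly all actives have a fitted effect of over 35% in size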
Sequence of Ubiquitin carboxyl-terminal hydrolase 1 (Homo sapiens) (O94782 whole entry, looked up): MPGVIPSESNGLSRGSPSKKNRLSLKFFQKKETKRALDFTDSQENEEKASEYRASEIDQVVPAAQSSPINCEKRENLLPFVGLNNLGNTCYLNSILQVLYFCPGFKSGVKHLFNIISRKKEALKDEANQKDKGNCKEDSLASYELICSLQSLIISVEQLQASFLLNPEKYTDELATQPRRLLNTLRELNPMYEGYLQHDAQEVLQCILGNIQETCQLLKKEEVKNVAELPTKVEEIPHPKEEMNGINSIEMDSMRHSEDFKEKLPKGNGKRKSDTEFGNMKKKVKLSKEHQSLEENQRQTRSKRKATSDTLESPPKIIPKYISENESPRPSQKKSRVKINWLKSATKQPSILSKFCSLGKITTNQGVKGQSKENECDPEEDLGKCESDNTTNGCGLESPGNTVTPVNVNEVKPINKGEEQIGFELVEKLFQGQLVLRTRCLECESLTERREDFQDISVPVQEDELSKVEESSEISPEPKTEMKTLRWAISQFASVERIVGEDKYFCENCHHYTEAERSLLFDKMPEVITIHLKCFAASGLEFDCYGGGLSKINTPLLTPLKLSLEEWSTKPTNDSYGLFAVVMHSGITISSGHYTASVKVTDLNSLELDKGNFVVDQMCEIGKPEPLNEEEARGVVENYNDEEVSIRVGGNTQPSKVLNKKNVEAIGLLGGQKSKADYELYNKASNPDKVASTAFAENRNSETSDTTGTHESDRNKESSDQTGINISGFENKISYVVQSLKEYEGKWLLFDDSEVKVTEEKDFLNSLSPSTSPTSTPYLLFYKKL
Outline: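 Enzyme-free wells gave the negative control, while test wells held 1nM USP1/UAF1 preincubated with compound for 15 min at room temperature. Ub-Rho at 150nM final started the reaction, and fluorescence at 480/540 nm was recorded kinetically.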

[8] = molecular target: DNA dC->dU-editing enzyme APOBEC-3G (Homo sapiens) (UniProt Q9HC16); experiment: qHTS for inhibitors of Vif-A3G interactions: Validation (AID 588379)
Sequence of DNA dC->dU-editing enzyme APOBEC-3G (Homo sapiens) (Q9HC16 whole entry, looked up): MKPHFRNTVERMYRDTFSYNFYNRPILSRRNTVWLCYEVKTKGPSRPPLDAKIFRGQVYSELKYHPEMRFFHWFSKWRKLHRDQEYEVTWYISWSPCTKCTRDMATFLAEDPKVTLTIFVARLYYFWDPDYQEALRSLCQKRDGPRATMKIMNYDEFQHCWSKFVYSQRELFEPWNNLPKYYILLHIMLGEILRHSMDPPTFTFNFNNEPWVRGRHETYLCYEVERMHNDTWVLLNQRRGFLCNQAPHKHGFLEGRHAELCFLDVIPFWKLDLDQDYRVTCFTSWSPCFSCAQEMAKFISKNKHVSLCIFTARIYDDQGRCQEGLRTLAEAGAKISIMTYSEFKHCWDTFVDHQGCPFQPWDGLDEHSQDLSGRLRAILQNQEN
Outline: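 Yellow fluorescence (Ex 488, Em 500-530) of Vif-coexpressing HeLa A3G-eYFP cells, scanned by Acumen cytometer, reports blocked A3G degradation. Cells plated at 700/well overnight at 37 deg C before compound addition, then a further overnight compound incubation at 37 deg C.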

[9] = molecular target: Cytochrome P450 1A2 (Homo sapiens) (UniProt P05177); experiment: p450-cyp1a2 (AID 410; calls by dose curve; also: potency is read from the fitted curve at half-maximal effect)
Sequence of Cytochrome P450 1A2 (Homo sapiens) (P05177 whole entry, looked up): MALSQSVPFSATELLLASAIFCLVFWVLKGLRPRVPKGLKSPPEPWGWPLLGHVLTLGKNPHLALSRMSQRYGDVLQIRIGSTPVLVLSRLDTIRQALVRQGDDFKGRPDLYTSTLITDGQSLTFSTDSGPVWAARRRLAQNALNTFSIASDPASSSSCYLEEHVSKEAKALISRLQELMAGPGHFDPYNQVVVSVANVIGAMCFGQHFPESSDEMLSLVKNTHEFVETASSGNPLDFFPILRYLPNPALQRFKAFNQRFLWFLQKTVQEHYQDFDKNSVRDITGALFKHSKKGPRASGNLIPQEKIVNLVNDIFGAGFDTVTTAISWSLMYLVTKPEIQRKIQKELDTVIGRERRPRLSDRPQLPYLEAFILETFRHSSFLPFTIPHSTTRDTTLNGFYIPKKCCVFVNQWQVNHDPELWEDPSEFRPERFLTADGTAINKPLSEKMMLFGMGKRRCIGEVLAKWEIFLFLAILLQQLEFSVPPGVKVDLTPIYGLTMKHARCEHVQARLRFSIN
Outline: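 20nM CYP1A2, 100uM Luciferin-ME (=Km), 100mM KPO4; cpd 10 min RT; +NADPH regen, 60 min RT; stop/detect 20 min; luminescence. Normalized to furafylline 57 uM = full inhibition.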

[10] = molecular target: 3',5'-cyclic-AMP phosphodiesterase 4B (Homo sapiens) (UniProt Q07343); experiment: qHTS Assay for Inhibitors of PDE-IV (AID 607; active = well fitted activation curve with a large enough effect in the main read-out, with a control signal flat, not every such curve was filed as active)
Sequence of 3',5'-cyclic-AMP phosphodiesterase 4B (Homo sapiens) (Q07343 whole entry, looked up): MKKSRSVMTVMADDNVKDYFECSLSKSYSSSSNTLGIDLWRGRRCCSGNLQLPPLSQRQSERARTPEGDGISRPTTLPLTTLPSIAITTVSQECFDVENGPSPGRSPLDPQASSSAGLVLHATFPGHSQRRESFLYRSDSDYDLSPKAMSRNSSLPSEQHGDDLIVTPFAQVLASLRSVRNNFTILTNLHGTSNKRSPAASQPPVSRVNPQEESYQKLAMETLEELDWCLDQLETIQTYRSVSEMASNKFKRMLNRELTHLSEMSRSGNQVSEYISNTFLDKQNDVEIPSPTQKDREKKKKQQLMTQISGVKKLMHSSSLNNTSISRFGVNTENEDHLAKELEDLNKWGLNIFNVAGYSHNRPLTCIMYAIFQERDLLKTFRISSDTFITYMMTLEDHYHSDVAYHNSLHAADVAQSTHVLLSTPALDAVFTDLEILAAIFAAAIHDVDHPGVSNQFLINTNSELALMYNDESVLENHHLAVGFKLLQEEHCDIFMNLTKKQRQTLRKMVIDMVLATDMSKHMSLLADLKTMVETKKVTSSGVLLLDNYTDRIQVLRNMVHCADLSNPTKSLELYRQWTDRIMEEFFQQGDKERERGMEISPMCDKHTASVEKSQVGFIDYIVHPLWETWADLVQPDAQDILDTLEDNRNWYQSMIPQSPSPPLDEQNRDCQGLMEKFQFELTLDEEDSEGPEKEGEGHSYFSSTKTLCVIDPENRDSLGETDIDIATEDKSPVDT
Outline: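 ACTOne HEK293 cells carry a modified cAMP-gated CNG channel and express endogenous PDE4; plated 1000 cells/well, compounds up to 22.9 uM final. Membrane-potential dye fluorescence (ex 535/em 590) was read; parental cells received 10 uM forskolin + 100 uM RO 20-1724.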

[11] = molecular target: Guanine nucleotide-binding protein G(i) subunit alpha-1 (Homo sapiens) (UniProt P63096); experiment: qHTS Assay for Inhibitors of RGS12 GoLoco Motif Activity (Green Fluorophore) (AID 879);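 also: negative values mean loss of peptide binding seen as reduced polarization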
Sequence of Guanine nucleotide-binding protein G(i) subunit alpha-1 (Homo sapiens) (P63096 whole entry, looked up): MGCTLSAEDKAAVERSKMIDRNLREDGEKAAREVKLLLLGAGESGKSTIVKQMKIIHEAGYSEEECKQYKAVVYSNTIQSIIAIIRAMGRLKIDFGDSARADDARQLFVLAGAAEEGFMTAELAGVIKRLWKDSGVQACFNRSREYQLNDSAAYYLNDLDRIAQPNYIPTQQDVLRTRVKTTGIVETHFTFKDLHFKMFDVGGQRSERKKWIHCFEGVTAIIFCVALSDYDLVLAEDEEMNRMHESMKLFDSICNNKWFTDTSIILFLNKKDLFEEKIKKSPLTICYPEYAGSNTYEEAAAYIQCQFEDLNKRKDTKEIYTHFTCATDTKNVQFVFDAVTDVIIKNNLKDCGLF
Outline: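 A drop in FITC polarization marked displacement of the FITC-tagged RGS12 GoLoco peptide (10 nM) from Gαi1 (50 nM). Compounds were incubated 10 min at room temperature in Tris pH 7.5 buffer containing 150 mM NaCl, 0.1 mM GDP and 0.05% NP40; unlabeled peptide titration served as control.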

[12] = molecular target: Pyruvate kinase (Leishmania mexicana) (UniProt Q27686); experiment: qHTS Validation Assay for Inhibitors of Leishmania Mexicana Pyruvate Kinase (AID 945)
Sequence of Pyruvate kinase (Leishmania mexicana) (Q27686 2-499 E452W): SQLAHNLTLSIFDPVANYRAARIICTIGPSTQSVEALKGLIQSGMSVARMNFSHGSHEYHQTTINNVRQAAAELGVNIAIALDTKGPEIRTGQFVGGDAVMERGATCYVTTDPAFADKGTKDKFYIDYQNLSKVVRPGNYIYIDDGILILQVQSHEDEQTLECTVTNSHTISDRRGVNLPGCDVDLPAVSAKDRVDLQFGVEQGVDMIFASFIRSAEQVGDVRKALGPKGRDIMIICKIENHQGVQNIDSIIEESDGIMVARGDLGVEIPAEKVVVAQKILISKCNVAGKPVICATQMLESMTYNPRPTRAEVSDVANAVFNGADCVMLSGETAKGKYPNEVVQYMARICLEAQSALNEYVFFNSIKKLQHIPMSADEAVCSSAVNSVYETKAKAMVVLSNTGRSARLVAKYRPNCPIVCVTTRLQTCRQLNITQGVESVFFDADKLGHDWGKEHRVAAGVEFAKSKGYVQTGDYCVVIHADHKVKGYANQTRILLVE
Outline: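 The enzyme is a highly purified E451W mutant of LmPYK used at 0.2 nM. It converts 0.5 mM PEP and 0.1 mM ADP over 1 h at room temperature; product ATP is quantified by luciferase luminescence relative to DMSO controls.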

[13] = molecular target: Pyruvate kinase PKM (Homo sapiens) (UniProt P14618); experiment: qHTS Assay for Activators of Human Muscle Pyruvate Kinase (AID 954; active = well fitted curve in the direction sought with a large enough effect, not every such curve was filed as active)
Sequence of Pyruvate kinase PKM (Homo sapiens) (P14618 whole entry, looked up): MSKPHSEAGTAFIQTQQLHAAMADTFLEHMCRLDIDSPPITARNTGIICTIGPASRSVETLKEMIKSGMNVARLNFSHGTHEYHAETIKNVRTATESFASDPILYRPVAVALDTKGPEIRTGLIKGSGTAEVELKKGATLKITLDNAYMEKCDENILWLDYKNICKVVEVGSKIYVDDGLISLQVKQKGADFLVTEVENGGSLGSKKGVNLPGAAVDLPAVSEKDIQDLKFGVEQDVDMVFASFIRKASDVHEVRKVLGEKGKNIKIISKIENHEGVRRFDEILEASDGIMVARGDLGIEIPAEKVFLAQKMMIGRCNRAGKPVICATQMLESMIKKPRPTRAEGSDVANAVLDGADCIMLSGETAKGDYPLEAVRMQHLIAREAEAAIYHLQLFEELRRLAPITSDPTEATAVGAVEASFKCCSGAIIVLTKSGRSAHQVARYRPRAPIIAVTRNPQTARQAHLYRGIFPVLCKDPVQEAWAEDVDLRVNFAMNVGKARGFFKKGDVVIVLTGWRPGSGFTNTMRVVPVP
Outline: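 A coupled luminescent readout tracked ATP made from ADP by purified PKM2. Final conditions included 0.1 nM enzyme, PEP and ADP at 0.5 and 0.1 mM, pH 7.2 imidazole buffer with BSA, and a one-hour room-temperature reaction.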

[14] = molecular target: Alpha-galactosidase A (Homo sapiens) (UniProt P06280); experiment: Counterscreen for Glucocerebrosidase Inhibitors: qHTS Assay for Human alpha-Galactosidase at pH 4.5 (AID 992)
Sequence of Alpha-galactosidase A (Homo sapiens) (P06280 whole entry, looked up): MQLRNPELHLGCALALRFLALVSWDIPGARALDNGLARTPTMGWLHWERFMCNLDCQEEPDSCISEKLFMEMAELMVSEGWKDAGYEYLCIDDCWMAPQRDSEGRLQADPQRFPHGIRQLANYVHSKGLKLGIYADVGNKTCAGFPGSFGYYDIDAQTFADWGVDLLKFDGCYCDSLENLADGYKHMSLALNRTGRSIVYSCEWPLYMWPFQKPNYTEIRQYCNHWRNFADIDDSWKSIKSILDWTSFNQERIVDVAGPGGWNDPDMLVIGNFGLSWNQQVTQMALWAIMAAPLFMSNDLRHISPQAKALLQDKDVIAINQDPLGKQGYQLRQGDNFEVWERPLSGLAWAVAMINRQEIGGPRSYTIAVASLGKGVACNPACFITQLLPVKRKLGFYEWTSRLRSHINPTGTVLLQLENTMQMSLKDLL
Outline: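 Citrate buffer pH 4.5, Tween-20 0.005%. Enzyme 2 nM, substrate 80 uM, 20 min RT. Stop pH 10. Fluorescence Ex 365/Em 440. AC50 by Hill fit.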

[15] = molecular target: alpha-glucosidase (Oryza sativa, rice) (UniProt Q653V4); experiment: Counterscreen for Glucocerebrosidase Inhibitors: qHTS Assay for Rice alpha-Glucosidase at pH 5.0 (AID 997)
Outline: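 Endpoint fluorogenic assay at pH 5.0: compounds (0.7 nM to 77 uM) titrated against 4 nM rice enzyme and 400 uM 4-MU-alpha-glucoside for 20 min at room temperature; NaOH/glycine stop, read ex 365/em 440 nm, Hill-fitted AC50.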

[16] = molecular target: Glucocorticoid receptor (Homo sapiens) (UniProt P04150); experiment: GR-GFP Redistribution (AID 450;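 active = compounds whose dose series gives a full or clear partial fitted curve of increased nuclear translocation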; also: potency is read from the fitted curve at half-maximal effect); settings: U2OS GR-GFP nuclear translocation, laser cytometry, 2 h
Sequence of Glucocorticoid receptor (Homo sapiens) (P04150 whole entry, looked up, the tested form may be a part): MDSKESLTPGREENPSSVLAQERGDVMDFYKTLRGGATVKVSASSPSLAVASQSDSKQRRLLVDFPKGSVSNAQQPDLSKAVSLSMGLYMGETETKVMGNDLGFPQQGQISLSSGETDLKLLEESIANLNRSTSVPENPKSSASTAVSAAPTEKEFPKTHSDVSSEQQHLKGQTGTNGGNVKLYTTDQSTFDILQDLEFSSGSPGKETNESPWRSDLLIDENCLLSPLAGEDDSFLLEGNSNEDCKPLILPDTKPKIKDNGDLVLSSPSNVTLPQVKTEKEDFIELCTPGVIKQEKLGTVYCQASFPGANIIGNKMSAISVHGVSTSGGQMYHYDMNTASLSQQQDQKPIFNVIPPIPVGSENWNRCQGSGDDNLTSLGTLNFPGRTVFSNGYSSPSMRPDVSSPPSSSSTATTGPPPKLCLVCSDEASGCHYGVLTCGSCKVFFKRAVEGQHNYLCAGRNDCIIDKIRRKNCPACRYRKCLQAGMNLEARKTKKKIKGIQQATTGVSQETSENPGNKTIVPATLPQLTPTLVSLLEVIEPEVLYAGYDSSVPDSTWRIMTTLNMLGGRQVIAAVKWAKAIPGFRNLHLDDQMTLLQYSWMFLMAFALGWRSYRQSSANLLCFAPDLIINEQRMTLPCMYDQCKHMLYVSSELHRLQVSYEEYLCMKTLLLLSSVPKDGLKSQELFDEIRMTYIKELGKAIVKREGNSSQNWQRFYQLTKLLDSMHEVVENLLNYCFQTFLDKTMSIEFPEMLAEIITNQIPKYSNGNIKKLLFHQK

[17] = molecular target: Glucocorticoid receptor (Homo sapiens) (UniProt P04150); experiment: GR-EFC Redistribution (AID 451; calls by dose curve; also: potency is read from the fitted curve at half-maximal effect); settings: CHO-K1 GR-EFC translocation, beta-gal luminescence, 2 h
Outline: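 CHO-K1 cells expressing nuclear EA and GR-ED fragments of b-gal; compounds titrated up to 46 uM final, 2 h at 37 C. GR nuclear translocation read as complemented b-gal luminescence after 1 h RT detection.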

## NCCC[C@@H](N)C(=O)O
[1]; at 7.69 µM (top of the series)
  activity change, negative = inhibition: -0.481%
[2]; at 7.69 µM (top of the series)
  activity, negative = inhibition: 1.44%
[3]
  activity change, negative = inhibition: 6.02% [at 11.4 µM]
[4]
  Potency: inactive
[5]
  Potency: inactive

## c1ccc(-c2n[nH]c3c2oc2ccccc23)cc1
[4]
  Potency: inactive
[5]
  Potency: inactive

## CCCCC[C@H](O)CC(=O)CCc1ccc(O)c(OC)c1
[4]
  Potency: inactive
[5]
  Potency: inactive

## CC(C)=CCC/C(C)=C/CC/C(C)=C/CO
[6]
  Potency: inactive
[7]
  Potency: inactive
[8]
  Potency: inactive
[4]
  Potency: inactive
[5]
  Potency: inactive

## NC(N)=NN=Cc1c(Cl)cccc1Cl
[9]
  Potency: 7.94 µM (active) and 3.98 µM (active) and 2 µM (active)
[1]; at 17.2 µM (top of the series)
  activity change, negative = inhibition: -0.975%
[1]; at 38 µM (top of the series)
  activity change, negative = inhibition: -1.48%
[2]; at 17.2 µM (top of the series)
  activity, negative = inhibition: 9.46%
[2]; at 38 µM (top of the series)
  activity, negative = inhibition: -0.683%
[3]
  Potency: inactive
[10]
  Potency: inactive
[11]
  outcome: inactive
[12]
  Potency: inactive
[13]
  outcome: inactive
[14]
  outcome: inactive
[15]
  outcome: inactive
[7]
  Potency: inactive
[8]
  Potency: inactive
[4]
  Potency: inactive
[5]
  Potency: inactive

## C[N+](C)(C)CCC(=O)c1cccc2ccccc12
[9]
  Potency: 7.94 µM (active)
[1]; at 38 µM (top of the series)
  activity change, negative = inhibition: 13.8% (active)
[2]; at 38 µM (top of the series)
  activity, negative = inhibition: -81.5% (active)
[16]
  Potency: > 46 µM
[17]
  Potency: > 46 µM
[3]
  Potency: inactive
[10]
  Potency: inactive
[11]
  outcome: inactive
[6]
  Potency: inactive
[12]
  Potency: inactive
[13]
  outcome: inactive
[14]
  outcome: inactive
[15]
  outcome: inactive
[4]
  Potency: inactive
[5]
  Potency: inactive

## CCOC(=O)[C@@]12C[C@@H]1/C(=N/O)c1ccccc1O2
[9]
  Potency: 3.98 µM (active) and 316 nM (active)
[1]; at 38 µM (top of the series)
  activity change, negative = inhibition: -7.55%
[2]; at 38 µM (top of the series)
  activity, negative = inhibition: -6.6%
[16]
  Potency: > 46 µM
[17]
  Potency: > 46 µM
[3]
  Potency: inactive
[10]
  Potency: inactive
[11]
  outcome: inactive
[12]
  Potency: inactive
[13]
  outcome: inactive
[14]
  outcome: inactive
[15]
  outcome: inactive
[8]
  Potency: inactive
[4]
  Potency: inactive
[5]
  Potency: inactive

## N#CC(=C(/N)Sc1ccccc1N)/C(C#N)=C(\N)Sc1ccccc1N
[4]
  Potency: inactive
[5]
  Potency: inactive

## CN[C@@H]1[C@H](O)[C@H](O[C@@H]2[C@H](O)[C@@H](O[C@H]3O[C@H]([C@@H](C)NC)CC[C@H]3N)[C@@H](N)C[C@H]2N)OC[C@]1(C)O
[4]
  Potency: inactive
[5]
  Potency: inactive

## CCC(C)(C)C(=O)O[C@@H]1C[C@@H](C)C=C2C=C[C@H](C)[C@H](CC[C@@H]3C[C@@H](O)CC(=O)O3)[C@H]21
[16]
  Potency: > 46 µM
[17]
  Potency: > 46 µM
[3]
  Potency: inactive
[8]
  Potency: inactive
[4]
  Potency: inactive
[5]
  Potency: inactive

## CCOC(OCC)P(=O)(O)CCCNCc1ccc(Cl)c(Cl)c1
[9]
  Potency: inactive
[16]
  Potency: > 46 µM
[17]
  Potency: > 46 µM
[3]
  Potency: inactive
[7]
  Potency: inactive
[8]
  Potency: inactive
[4]
  Potency: inactive
[5]
  Potency: inactive
